The record followed here is PubChem BioAssay AID1259415 (National Center for Advancing Translational Sciences (NCATS), 2018).

“And” between values parts separate entries of the source, which are not always exact repeats. Equal values may be shown once. About 18,000 (4.4%) of roughly 410,000 compounds were called active. About 7% were inconclusive and are not listed. Cut-off read from the data, not from the text of the source: active = activity change below about -60%; inconclusive = no clear call, values can overlap the other calls; inactive = above about -39%. The entries come from a sample that favours actives as a whole.
% is set by controls: 0 for no effect and ±100 for the full control effect.

The test in a line: qHTS Assay for inhibitors of the human cytomegalovirus (HCMV). The conditions noted are these: HFF cells, HCMV-luciferase reporter, 72 h; at 57.5 µM; hits give low values. An outline of the steps: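 Screen run at 2 compound doses on HFFs infected with reporter HCMV, MOI 1 PFU/cell. Luciferase activity from cell lysates at 72 h post infection gave inhibition relative to buffer-only and Salinomycin wells.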
Regarding `O=C(Cn1cc(C(=O)c2cccs2)c2ccccc21)NCc1cccs1`, the activity change, negative = inhibition was -5.26% (inactive).

Turning to `CCN(CC)C(=O)CSC1c2ccccc2C(=O)N1c1ccccc1` (stereo not drawn), the activity change, negative = inhibition is -6.4% (inactive).

For `CCCNC(=O)C[C@@H]1CC[C@@H]2[C@H](COC[C@H](O)CN2C(=O)c2cc(Cl)cc(Cl)c2)O1`, the activity change, negative = inhibition is -17.8% (inactive).

As to `O=C1C(=O)N(c2ccccc2)c2ccccc21`, the activity change, negative = inhibition was 43.2% (inactive).

With `COc1ccc(C(=O)NC2CCCc3c2cnn3-c2cccc(C)c2C)c(OC)n1` (stereo not drawn), the activity change, negative = inhibition was -87% (active).

For the compound `CC(C)(C)C1CCc2c(sc(NC(=O)c3ccccc3F)c2C(=O)N2CCCCC2)C1` (stereo not drawn), the activity change, negative = inhibition is -1.57% (inactive).

`CCc1cc2c(SCC(=O)Nc3ncc(Cl)c(C)c3Cl)ncnc2s1`: the activity change, negative = inhibition was -15.5% (inactive).

Consider `CCOC(=O)c1c(C)[nH]c(CCC(=O)Nc2ccc(OC)c(OC)c2)c1C`, for which the activity change, negative = inhibition is 41.8% (inactive).

`Cc1nnc(N/N=C/c2ccccn2)[nH]c1=O`: the activity change, negative = inhibition is -97.8% (active).

Turning to `O=C(Nc1ccc2ccccc2c1)/C(=C/c1cccc(Br)c1)NC(=O)c1ccco1`, the activity change, negative = inhibition was -64.4% (active).

On to `CCc1nnc(NC(=O)C2CCCN2S(=O)(=O)c2ccccc2)s1` (stereo not drawn), for which the activity change, negative = inhibition is -60.4% (active).

Take `CCc1cccc(NC(=O)CSc2nccn2C)c1`: the activity change, negative = inhibition is 73.7% (inactive).

With `Cc1ccc(C(=O)Nc2cc3c(cc2N2CCCC2)n(C)c(=O)c(=O)n3C)cc1`, the activity change, negative = inhibition was 0.153% (inactive).

Take `Cn1nnc2c(N3CCN(c4ccccc4)CC3)ncnc21`: the activity change, negative = inhibition is -1.12% (inactive).

For `COc1ccc(OC)c(CNC(=O)c2c3c(nc4ccccc24)C(=O)N(C2CCCCC2)C3)c1`, the activity change, negative = inhibition was 18.7% (inactive).

Regarding `COc1ccc(CCNCc2c(-c3ccccc3)n(C)c3ccccc23)cc1`, the activity change, negative = inhibition is -5.91% (inactive).

As for `Cc1ccsc1/C=N/NC(=O)Cc1cc(=O)[nH][nH]1`, the activity change, negative = inhibition is 80.6% (inactive).

Take `CCOc1ccc2[nH]c3nc(SCC(=O)NC4CCCC4)nnc3c2c1`: the activity change, negative = inhibition is -31.8% (inactive).

Turning to `CCOc1ccc(-c2cc3nc(C4CCN(C(=O)OC(C)(C)C)CC4)c(C(=O)Nc4cccc(CC)c4)cn3n2)cc1`, the activity change, negative = inhibition was -18.2% (inactive).

Regarding `COC(=O)c1ccc(NC(=O)CN(c2ccc(C)cc2)S(=O)(=O)c2c(C)n[nH]c2C)cc1`, the activity change, negative = inhibition is 30% (inactive).

For `COc1ccccc1NC(=O)CSc1nnc(CNC(=O)c2ccccc2F)o1`, the activity change, negative = inhibition is -5.51% (inactive).

In the case of `OC[C@@H]1CN(C2CCCC2)C[C@H](n2cnc3c(NC4CCC4)ncnc32)O1`, the activity change, negative = inhibition was -6.08% (inactive).

On to `CCOC(=O)C(C)Sc1nnc(CSc2nc3nc(C)cc(C)n3n2)o1` (stereo not drawn), for which the activity change, negative = inhibition is -27.1% (inactive).

In the case of `CCC(=O)N1CCc2cc(CNS(=O)(=O)c3ccc(Br)s3)ccc21`, the activity change, negative = inhibition is -28.1% (inactive).

As to `CCN(CC(=O)Nc1c(F)cccc1F)C(=O)c1cnc(C)cn1`, the activity change, negative = inhibition is -12.6% (inactive).

Take `COc1ccc(C2(Nc3cccc(F)c3)C(=O)c3ccccc3C2=O)cc1`: the activity change, negative = inhibition is 3.54% (inactive).

In the case of `COc1ccc2ncc3c(-c4ccc(C)c(C)c4)nn(CC(=O)NC4CCCC4)c3c2c1`, the activity change, negative = inhibition is 14.2% (inactive).

`COc1ccccc1N1CCN(C(=O)C2CCN(S(=O)(=O)c3c(C)noc3/C=C/c3ccc(C)cc3)CC2)CC1`: the activity change, negative = inhibition was 1.7% (inactive).

With `CCc1ccccc1NC(=O)CSc1nnc(-c2ccccc2)c(-c2ccccc2)n1`, the activity change, negative = inhibition is -84.3% (active).

For the compound `O=S(=O)(NCC(c1ccco1)N1CCOCC1)c1cc(F)ccc1F` (stereo not drawn), the activity change, negative = inhibition is 10.6% (inactive).

In the case of `Cc1nn(-c2ccc(N3CCCCC3)nn2)c(C)c1CCC(=O)NCc1ccccc1F`, the activity change, negative = inhibition is -16.6% (inactive).

For the compound `COC(=O)c1ccc(NC(=O)c2cccc3c2C(=O)N(C2CCCCC2)C3)cc1`, the activity change, negative = inhibition is 12.9% (inactive).

For the compound `COc1ccc(OC)c(CCNC(=O)CCCn2c(=O)c3cccn3c3cccnc32)c1`, the activity change, negative = inhibition is 6.58% (inactive).

With `CCOc1ccc(N2CC(C)Cn3c2nc2c3c(=O)n(Cc3c(F)cccc3Cl)c(=O)n2C)cc1` (stereo not drawn), the activity change, negative = inhibition is -9.51% (inactive).

For `CC(=O)Nc1ccc(NC(=O)C(C)OC(=O)c2ccccc2C(=O)c2ccc(Cl)c([N+](=O)[O-])c2)cc1` (stereo not drawn), the activity change, negative = inhibition was -83.7% (active).

For the compound `COc1cc(NC(=O)Nc2ccc(C)cc2)cc([N+](=O)[O-])c1`, the activity change, negative = inhibition was -63.5% (active).

Take `Cc1c(NC(=O)CN2C(=O)C(=O)N(Cc3ccccc3)C2=O)c(=O)n(-c2ccccc2)n1C`: the activity change, negative = inhibition is -22.2% (inactive).

Turning to `Cc1cc(C)c(C)c(S(=O)(=O)N[C@@H](C)C(=O)OC(C)C(=O)NC(N)=O)c1C` (stereo partly drawn), the activity change, negative = inhibition is -14.5% (inactive).

Turning to `CCOCCn1ccc2c(OCC(=O)NCc3ccc(C)cc3)cccc2c1=O`, the activity change, negative = inhibition was 22.4% (inactive).

With `COc1cccc(NC(=O)Nc2ccc3c(c2)N(C)C(=O)c2ccccc2S3)c1`, the activity change, negative = inhibition was -33.9% (inactive).

Regarding `CCCCn1cc(S(=O)(=O)c2ccc(OCC)cc2)c(=O)c2cc(OC)c(OC)cc21`, the activity change, negative = inhibition was 44.7% (inactive).

For the compound `O=C(c1ccc2c(c1)N(Cc1ccc(F)cc1)C(=O)c1ccccc1S2(=O)=O)N1CCN(c2ccccn2)CC1`, the activity change, negative = inhibition was -76.7% (active) and -91.8% (active).

Regarding `COc1ccc(/C=C/c2noc(-c3ccccc3O)n2)cc1OC`, the activity change, negative = inhibition was 63.9% (inactive).

Consider `Nc1nnc2c(C(F)(F)F)nc3ccccc3n12`, for which the activity change, negative = inhibition was 1.13% (inactive).

Regarding `Cc1ccccc1C(=O)N(Cc1ccc(N(C)C)cc1)CC1CCCO1` (stereo not drawn), the activity change, negative = inhibition is -18.1% (inactive).

As to `O=C(c1cccc(Br)c1)N1CCN(Cc2cc(=O)n3nc(-c4ccccc4)sc3n2)CC1`, the activity change, negative = inhibition is -19.8% (inactive).

As to `Cc1ccc(C)c(-n2nnnc2SCC(=O)c2c(N)n(C)c(=O)n(C)c2=O)c1`, the activity change, negative = inhibition was -19.3% (inactive).

With `CCOc1ccc(N2C(=O)CN(c3cccc4ccccc34)C2=S)cc1`, the activity change, negative = inhibition was 28.1% (inactive).

With `Cc1ccc(-c2nc3ccccn3c2Nc2c(C)cccc2C)o1`, the activity change, negative = inhibition was -20.4% (inactive).

As for `CC(C)c1ccc(C2CC(=O)N3CN(C4CCCCC4)CSC3=C2C#N)cc1` (stereo not drawn), the activity change, negative = inhibition is -5.74% (inactive).

With `O=C(NNC1=NCCC1)c1cccc(S(=O)(=O)N2CCCCC2)c1`, the activity change, negative = inhibition is -11.4% (inactive).

Turning to `CC(=O)c1ccc(N2CCN(c3nc4c(S(=O)(=O)c5ccccc5)nnn4c4ccc(Cl)cc34)CC2)cc1`, the activity change, negative = inhibition is 8.15% (inactive).

As to `CCOc1ccc(N2C(=O)Nc3ccccc3C2(O)C(=O)NCc2ccco2)cc1` (stereo not drawn), the activity change, negative = inhibition is 14.9% (inactive).

For `COc1ccc(CCNC(=O)c2cc(=O)c3c(C)cc(C)cc3o2)cc1OC`, the activity change, negative = inhibition is -6.54% (inactive).

`CN(C(=O)c1ccc2c(c1)N(Cc1cccc(Cl)c1)C(=O)c1ccccc1S2=O)C1CCCCC1` (stereo not drawn): the activity change, negative = inhibition was -63.4% (active).

Consider `C[C@H]1CN([C@@H](C)CO)C(=O)CCCn2cc(nn2)CO[C@@H]1CN(C)S(=O)(=O)c1ccccc1C#N`, for which the activity change, negative = inhibition was -5.79% (inactive).

For the compound `COc1ccc(NC(=O)CN(C)C(=O)c2cc(C3CC3)nn2-c2ccccc2)cc1`, the activity change, negative = inhibition is -100% (active).

Consider `CN(C)CCNC(=O)c1ccc(Cl)c2cc3ccccc3nc12`, for which the activity change, negative = inhibition was -98.5% (active).
